Shown are actives, neighbours in structure and some others; about 3% of the full set was active somewhere.
Tau fibril FP: inhibitors of human tau fibril formation; Potency, µM (highest dose often 57.7 µM), actives largely listed as inhibitors; 0.39% of 280,000 active; AID 1468; P10636; K18 P301L tau heparin fibrillization, Alexa594 FP, 6 h; also: nearly all actives have a fitted effect of over 55% in size
Target sequence (P10636 561-689 P618L limits assumed): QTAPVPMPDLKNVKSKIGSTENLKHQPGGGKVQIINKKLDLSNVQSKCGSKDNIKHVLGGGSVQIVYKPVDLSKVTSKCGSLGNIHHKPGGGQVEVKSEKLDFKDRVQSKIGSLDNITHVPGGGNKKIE
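Human K18 P301L fragment (15 uM unlabeled plus 0.24 uM Alexa 594-labeled) in 100 mM sodium acetate pH 7 with compound, aggregation induced by 20 uM heparin for 6 hr at 37 C. ThT (30 uM) added for 1 hr, then Alexa 594 FP read.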
TRb SRC2 PPI: TRbeta-SRC2 interaction inhibition; TRbeta-SRC2 peptide binding, fluorescence polarization; receptor liganded with 1 µM T3; Potency, µM (series often up to 106 µM), most hits filed as inhibitors; 0.065% of 280,000 active; AID 1469; also: nearly all actives have a fitted effect of over 50% in size
Target sequence (P10828 whole entry, looked up): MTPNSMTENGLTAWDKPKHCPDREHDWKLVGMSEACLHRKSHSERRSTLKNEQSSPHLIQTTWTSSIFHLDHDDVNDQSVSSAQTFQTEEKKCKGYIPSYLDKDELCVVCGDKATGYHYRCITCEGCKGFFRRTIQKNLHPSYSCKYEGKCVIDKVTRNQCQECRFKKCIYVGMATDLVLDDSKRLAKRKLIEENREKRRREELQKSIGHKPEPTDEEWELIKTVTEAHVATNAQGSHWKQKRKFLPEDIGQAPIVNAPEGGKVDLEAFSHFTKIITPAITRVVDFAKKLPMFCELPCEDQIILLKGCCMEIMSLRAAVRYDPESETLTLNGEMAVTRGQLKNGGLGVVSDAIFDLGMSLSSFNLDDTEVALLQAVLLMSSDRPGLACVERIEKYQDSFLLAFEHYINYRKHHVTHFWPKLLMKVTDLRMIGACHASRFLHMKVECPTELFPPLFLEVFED
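TRb LBD 0.6 uM + Texas Red SRC2 peptide 20 nM, 1 uM T3, Tris buffer w/ 5% DMSO; compound pinned, 5 h RT; FP read ex 555/em 632; normalized to unbound and bound controls.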
TexasRed fluor: alters Texas Red total fluorescence, flagging assay interference. Potency, µM (titrated, usually from 106 µM). TRb/SRC2 Texas Red total fluorescence interference. 0.29% of 280,000 active; active = well fitted curve in either direction with a large enough effect; inconclusive = small, poorly fitted or top-dose-only effect
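Human TRb ligand-binding domain at 0.6 uM with 20 nM Texas Red SRC2 peptide in Tris buffer containing 1 uM T3 and 5% DMSO, incubated with compound 5 h at ambient temperature. Total fluorescence (555/632 nm) calculated as parallel + 2 × perpendicular.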
Tau ThT inhib: blocks human tau fibril formation measured by thioflavin T; P10636; 2.1% of 270,000 active; recombinant tau K18 P301L, heparin-induced fibrillization, ThT fluorescence; Potency, µM (highest dose often 57.4 µM), most hits filed as inhibitors; also: nearly all actives have a fitted effect of over 55% in size
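ThT emission at 510 nm, taken 1 hr after adding 30 uM dye, quantifies aggregates formed when 20 uM heparin acts on human tau K18 P301L for 6 hr at 37 C.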
Tau fluor counter: counter-screen for tau fibril formation inhibitors. 0.93% of 280,000 active. Potency, µM (top dose mostly 57.7 µM). tau K18 P301L (four-repeat tau fragment) Alexa594 fluorescence, heparin fibrillization. AID 1463; also: nearly all actives have a fitted effect of over 55% in size
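Human K18 P301L tau (15 uM unlabeled plus 0.24 uM Alexa 594-labeled, final) in 100 mM sodium acetate pH 7 was mixed with compound and 20 uM heparin and incubated 6 hr at 37 C.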
Each line names hits and unclear results; the compound was inactive in the other large screens; ! = not active in a repeat; [ ] = dose if it differs, or a comment. Unless noted, calls follow the shape of the dose curve; as a rule, active = well fitted curve in the direction sought with a large enough effect; inconclusive = small, poorly fitted or top-dose-only effect, or another doubt; inactive = no such curve, though single readings can be large; an effect the other way counts as inactive or inconclusive.

CCN1C(=O)[C@H]2[C@H]3[C@H](O)[C@H](O)C/C(=N/NC(=O)OCc4ccccc4)[C@H]3CC[C@@H]2C1=O	none
CCCn1c(=O)c2sccc2n2c(CCCC(=O)NCCOC)nnc12	none
Clc1ccc(NNc2ccnc3cc(Cl)ccc23)cc1	Tau ThT inhib 3.16µM, Tau fluor counter inconclusive
CCCC(=O)Nc1ccc2c(c1)nc(CN1CCN(C(=O)OCC)CC1)n2C(C)C	TexasRed fluor 100µM[quencher]
Cc1nc(NC(=O)c2ccccc2)sc1-c1csc(Nc2ccc(Cl)cc2Cl)n1	Tau ThT inhib inconclusive, Tau fluor counter inconclusive
Cc1ccc(S(=O)(=O)Nc2nc3ccccc3nc2Nc2cccc(S(=O)(=O)N3CCCC3)c2)cc1	Tau ThT inhib inconclusive
COc1ccc(-c2nc(SCC(=O)NC3CCCC3)c(-c3ccc(OC)cc3)[nH]2)cc1	Tau ThT inhib inconclusive, Tau fluor counter 13µM![quencher]
Cc1ccc(S(=O)(=O)N[C@H]2COC(=O)[C@H](C)COC(=O)[C@H](C)NC(=O)C/C=C\[C@H]2C)cc1	none
N#C/C(=C\c1ccc(-c2ccc(C(=O)O)cc2)o1)C(=O)Nc1ccccc1C(=O)O	Tau ThT inhib 2.5µM
C=CCC(C)(Nc1ccccc1)C(=O)OCC (configuration not stated)	none
CCCC1(C(=O)OC)C=C2C(=C(C)C(=O)C2C)CN1 (configuration not stated)	Tau ThT inhib inconclusive
O=C(Nc1nc(-c2ccco2)c(-c2ccco2)s1)C1CC(=O)N(c2ccc3c(c2)OCCO3)C1 (configuration not stated)	Tau fibril FP inconclusive, TexasRed fluor 25µM[quencher], Tau ThT inhib 14µM, Tau fluor counter inconclusive
COc1ccc(-c2nc(SCC(=O)NC3CCCC3)c(-c3ccccc3)[nH]2)cc1OC	Tau fibril FP inconclusive, Tau ThT inhib inconclusive, Tau fluor counter 14µM[quencher]
Cc1ccc2c(c1)-c1nc(-c3ccc(Cl)cc3)cc(-c3coc4ccccc4c3=O)c1CO2	TexasRed fluor 10µM[quencher]
COc1ccccc1NC(=O)c1sc2nc(-c3cc4cc(Cl)ccc4oc3=O)[nH]c(=O)c2c1C	TexasRed fluor 18µM[quencher]
CCN(CC)c1ccc(/C=N/NC(=O)Cc2cccs2)c(O)c1	Tau ThT inhib inconclusive, Tau fluor counter 13µM[quencher]
Cc1ccc(C=C2C(=O)c3ccccc3C2=O)s1	TRb SRC2 PPI inconclusive, TexasRed fluor 44.7µM[fluorescent], Tau ThT inhib 14.1µM
O=C(c1ccccc1Cl)N1c2ncnn2C2(CCCCC2)[C@@H]2CCCC[C@@H]21	none
S=C(NCc1cccnc1)Nc1ccc(Oc2ccc(Cl)cc2)cc1	Tau fibril FP inconclusive, Tau fluor counter 12.6µM[quencher]
Oc1ccc(N=Nc2nc(-c3ccccc3)c(-c3ccccc3)[nH]2)cc1	Tau fibril FP inconclusive, Tau ThT inhib 4.5µM, Tau fluor counter 11µM[quencher]
Cc1cccc(NC(=S)Nc2cccc(C(F)(F)F)c2)n1	none
CCSc1nc2c([nH]c3ccccc32)c(=O)n1-c1ccc(F)cc1	none
COc1ccc2nc(/N=C/c3c(C)[nH]n(-c4ccc(C)cc4C)c3=O)sc2c1	Tau fibril FP inconclusive, Tau ThT inhib inconclusive
Cn1ccnc1Sc1cc(NCCCO)c([N+](=O)[O-])c2nonc12	Tau ThT inhib 4.5µM, Tau fluor counter inconclusive
CCOC(=O)c1cc(NC(=O)Nc2ccccc2Cl)c(C)nc1C	Tau fibril FP inconclusive
O=c1cccccc1NN=C1CCCCC1	none (no result: Tau ThT inhib)
O=C(Cn1c(=O)n(Cc2nc(-c3ccccc3)no2)c(=O)c2ccccc21)Nc1cccc(C(F)(F)F)c1	Tau fibril FP 10µM, Tau fluor counter inconclusive
COc1ccc(OC)c(C2CC(=O)NC(SC)=C2C#N)c1 (configuration not stated)	none
COC(=O)C(CC(C)C)NC(=O)C(N)Cc1ccccc1 (configuration not stated)	none
COc1cc2oc(-c3ccccc3)cc(=O)c2cc1O	none
CCOC(=O)c1ccoc1CSCc1ccc(C(=O)OC)o1	Tau fibril FP inconclusive, Tau ThT inhib 25µM
COc1cccc(CNc2ccc(N3CCCCC3)cc2)c1OC	Tau fibril FP inconclusive, Tau ThT inhib 14.1µM, Tau fluor counter inconclusive
CC(C)CC(NC(=O)NC(CCC(=O)O)C(=O)O)C(=O)O (configuration not stated)	none (no result: Tau fibril FP, Tau ThT inhib, Tau fluor counter)
CCOC(=O)c1ccc(N2CSC3=C(C#N)C(c4ccc(OC)cc4OC)CC(=O)N3C2)cc1 (configuration not stated)	Tau ThT inhib 25µM, Tau fluor counter inconclusive
Cc1ccc(-n2nc(C)c3c(C)cc(=O)n(CC(=O)Nc4cc(Cl)ccc4C)c32)cc1	none
S=C(NCc1cccs1)Nc1cc(Cl)cc(Cl)c1	Tau fibril FP 18µM, Tau fluor counter inconclusive
Cc1nc(NC(=O)c2ccccc2)sc1-c1csc(Nc2cccc(Cl)c2)n1	Tau fibril FP inconclusive, Tau ThT inhib 7.94µM, Tau fluor counter 11.2µM[quencher]
CCCC(=O)Nc1ccc2nc(SCC(=O)Nc3ccc(N4CCOCC4)c(Cl)c3)sc2c1	Tau ThT inhib inconclusive, Tau fluor counter 14µM[quencher]
Cc1ccc(S(=O)(=O)c2ccccc2)cc1S	Tau fibril FP inconclusive, Tau ThT inhib 28µM
CCc1ccc(/C=C(/C#N)C(N)=S)s1	Tau ThT inhib inconclusive, Tau fluor counter inconclusive
O=C(Cn1c(=O)n(Cc2nc(-c3ccccc3)no2)c(=O)c2ccccc21)Nc1cccc(Cl)c1	Tau fibril FP 28µM, Tau ThT inhib inconclusive
COC(=O)C1=C(C)Nc2sc(C(N)=O)c(N)c2C1c1ccncc1 (configuration not stated)	none
CC(=O)c1ccc2c(c1)N(CCCN(C)C)c1ccccc1S2	none (no result: Tau fibril FP, Tau ThT inhib, Tau fluor counter)
Cc1ccsc1C1NC(=O)c2c(sc3c2CCN(C)C3)N1 (configuration not stated)	Tau fibril FP inconclusive, Tau ThT inhib inconclusive
Cc1cc(C)cc(NC(=O)C(=O)NCC(c2ccc3c(c2)OCO3)N2CCOCC2)c1 (configuration not stated)	none
CCCN(C(=O)Cn1c(=O)oc2cc(Cl)ccc21)c1ccc(C(C)C)cc1	Tau ThT inhib inconclusive
COc1ccc(OC)c(-c2c3cc(O)c(=O)cc-3oc3cc(O)c(O)cc23)c1	Tau fibril FP 16µM, TRb SRC2 PPI 25µM, TexasRed fluor 45µM[fluorescent], Tau ThT inhib 3.2µM, Tau fluor counter inconclusive
CCOC(=O)C1=C(O)/C(=C/c2ccc(-c3ccccc3C(=O)O)o2)SC1=Nc1ccc(OC)cc1	Tau ThT inhib 16µM
CCOc1ccc(S(=O)(=O)N(CC(=O)NCCc2ccc(OC)cc2)c2ccccc2)cc1	none

Screens: PubChem BioAssay, National Center for Advancing Translational Sciences (NCATS)
